This passage reports Potency results from PubChem BioAssay (NCATS).

Assay [1] can be described thus: qHTS of pediatric cancer cell lines to identify multiple opportunities for drug repurposing: Primary screen for LAN-5 cells (AID 1347100). Note: potency is the fitted concentration of half-maximal effect. The method in brief:
(§1)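 Cells (500-1,000/well) rested 5 h, then received compounds for 48 h; metabolically active cells were measured by CellTiter-Glo luminescence. Final concentrations spanned up to 46 µM (MIPE, 11-point) or 0.59 nM-46 µM (NPC, 8-point) in primary screens, 11-point in follow-ups.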
In general terms: In qHTS, concentration-response curves come from the screen itself.

The nature of assay [2]: qHTS of pediatric cancer cell lines to identify multiple opportunities for drug repurposing: Primary screen for BT-12 cells (AID 1347101). Note: nearly all actives have a fitted effect of over 25% in size. Note: potency is the fitted concentration of half-maximal effect. The method in brief: as §1
A short description of assay [3]: qHTS of pediatric cancer cell lines to identify multiple opportunities for drug repurposing: Primary screen for Rh18 cells (AID 1347102). Note: nearly all actives have a fitted effect of over 65% in size. Note: potency is the fitted concentration of half-maximal effect. The method in brief: as §1
The nature of assay [4]: qHTS of pediatric cancer cell lines to identify multiple opportunities for drug repurposing: Primary screen for OHS-50 cells (AID 1347103). Note: nearly all actives have a fitted effect of over 40% in size. Note: potency is the fitted concentration of half-maximal effect. The method in brief:
as §1

Assay [5] is described as follows: qHTS of pediatric cancer cell lines to identify multiple opportunities for drug repurposing: Primary screen for RD cells (AID 1347104). Note: nearly all actives have a fitted effect of over 55% in size. Note: potency is the fitted concentration of half-maximal effect. The method in brief:
(§2)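 Cells seeded at 500-1,000 cells/well in growth media, rested 5 hours at 37 degrees C, 5% CO2, then dosed; MIPE compounds at 11-point (from 0.78 nM) and NPC at 8-point (from 0.59 nM) final concentrations. Viability by CellTiter-Glo luminescence after 48 hours.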

The nature of assay [6]: qHTS of pediatric cancer cell lines to identify multiple opportunities for drug repurposing: Primary screen for MG 63 (6-TG R) cells (AID 1347105). Note: nearly all actives have a fitted effect of over 50% in size. Note: potency is the fitted concentration of half-maximal effect. The method in brief:
as §2

A short description of assay [7]: qHTS of pediatric cancer cell lines to identify multiple opportunities for drug repurposing: Primary screen for control Hh wild type fibroblast cells (AID 1347106).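 Note: series mostly up to about 46 µM; a drop in luminescence marks cytotoxicity and a rise apparent proliferation; nearly all actives have a fitted effect of over 55% in size.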 The method in brief:
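Viability after 48 h compound treatment at 37C, 500-1,000 cells/well, read as ATP luminescence with CellTiter-Glo. Primary screens used 11-point (MIPE, 0.78 nM-46 µM) or 8-point (NPC, 0.59 nM-46 µM) final concentrations; follow-up screens used 11-point dilutions.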

Assay [8] in a line: qHTS of pediatric cancer cell lines to identify multiple opportunities for drug repurposing: Primary screen for Rh30 cells (AID 1347107). Note: nearly all actives have a fitted effect of over 75% in size. Note: potency is the fitted concentration of half-maximal effect. The method in brief: as §1
Assay [9] can be described thus: qHTS of pediatric cancer cell lines to identify multiple opportunities for drug repurposing: Primary screen for Rh41 cells (AID 1347108). Note: nearly all actives have a fitted effect of over 70% in size. Note: potency is the fitted concentration of half-maximal effect. The method in brief:
as §2

The nature of assay [10]: qHTS of pediatric cancer cell lines to identify multiple opportunities for drug repurposing: Confirmatory screen for NB1643 cells (AID 1347109). Note: potency is the fitted concentration of half-maximal effect; nearly all actives have a fitted effect of over 45% in size. The method in brief: as §1
Assay [11] can be described thus: qHTS of pediatric cancer cell lines to identify multiple opportunities for drug repurposing: Confirmatory screen for SK-N-MC cells (AID 1347111).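 Note: potency is the fitted concentration of half-maximal effect; cells exposed to compound for 48 h before the readout; nearly all actives have a fitted effect of over 70% in size.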 The method in brief: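 Seed 500-1,000 cells/well; rest 5 h at 37 degrees C. Pin-transfer compounds, 11-point titration. Incubate 48 h. Add CellTiter-Glo, 15 min RT, read luminescence.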
Assay [12] is described as follows: qHTS of pediatric cancer cell lines to identify multiple opportunities for drug repurposing: Confirmatory screen for BT-12 cells (AID 1347112). Note: potency is the fitted concentration of half-maximal effect; nearly all actives have a fitted effect of over 55% in size. The method in brief: as §1
The nature of assay [13]: qHTS of pediatric cancer cell lines to identify multiple opportunities for drug repurposing: Confirmatory screen for LAN-5 cells (AID 1347113). Note: potency is the fitted concentration of half-maximal effect; nearly all actives have a fitted effect of over 65% in size. The method in brief: as §1
Assay [14] can be described thus: qHTS of pediatric cancer cell lines to identify multiple opportunities for drug repurposing: Confirmatory screen for DAOY cells (AID 1347114). Note: potency is the fitted concentration of half-maximal effect; nearly all actives have a fitted effect of over 65% in size. The method in brief:
(§3)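 Viability measured as metabolically active cells via CellTiter-Glo luminescence following 48 hours of compound exposure, 11-point dilutions in confirmatory testing. 500-1,000 cells/well plated 5 hours before dosing; controls were DMSO and 2.3 µM bortezomib.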

Assay [15] is described as follows: qHTS of pediatric cancer cell lines to identify multiple opportunities for drug repurposing: Confirmatory screen for SJ-GBM2 cells (AID 1347116). Note: potency is the fitted concentration of half-maximal effect; nearly all actives have a fitted effect of over 60% in size. The method in brief:
as §3

The nature of assay [16]: qHTS of pediatric cancer cell lines to identify multiple opportunities for drug repurposing: Confirmatory screen for BT-37 cells (AID 1347117). Note: potency is the fitted concentration of half-maximal effect; nearly all actives have a fitted effect of over 55% in size. The method in brief: as §1
A short description of assay [17]: qHTS of pediatric cancer cell lines to identify multiple opportunities for drug repurposing: Confirmatory screen for TC32 cells (AID 1347118).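 Note: potency is the fitted concentration of half-maximal effect; cells exposed to compound for 48 h before the read; nearly all actives have a fitted effect of over 65% in size.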 The method in brief:
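Luminescent CellTiter-Glo read-out of metabolically active TC32 cells after 48 h compound exposure. Primary: MIPE 11-point, 0.78 nM–46 µM; NPC 8-point, 0.59 nM–46 µM. Confirmatory: 11-point dilutions.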

Assay [18] in a line: qHTS of pediatric cancer cell lines to identify multiple opportunities for drug repurposing: Confirmatory screen for control Hh wild type fibroblast cells (AID 1347121). Note: potency is the fitted concentration of half-maximal effect; nearly all actives have a fitted effect of over 70% in size. The method in brief:
as §1

Assay [19] is described as follows: qHTS of pediatric cancer cell lines to identify multiple opportunities for drug repurposing: Confirmatory screen for U-2 OS cells (AID 1347122). The method in brief:
as §1

“And” between values parts separate entries of the source, which are not always exact repeats. Identical values can stand only once. Records with an inconclusive call do not appear. The source made the active and inactive calls. Calls come from the whole dose curve; as a rule, active = well fitted curve in the direction sought with a large enough effect; inconclusive = small, poorly fitted or top-dose-only effect, or another doubt; inactive = no such curve, though single readings can be large; an effect the other way counts as inactive or inconclusive.

For the compound `CCCCCN(C)CCC(O)(P(=O)(O)O)P(=O)(O)O`, the Potency entry in assay [1], in assay [2], in [3], in assay [4], in assay [5] and in assay [6] was “inactive” each time. The Potency entry in assay [7], in assay [8] and in assay [9] was “inactive” each time.

Consider `Cc1cnc(C(=O)O)c[n+]1[O-]`, for which the Potency result in assay [1], in assay [2], in assay [3], in assay [4], in assay [5] and in assay [6] was “inactive” each time. The Potency entry in assay [7] and in [8] was “inactive” in each case.

`COc1ccc(-c2coc3cc(O)ccc3c2=O)cc1`: the Potency result in [1], in [2], in assay [3], in assay [4], in [5] and in assay [6] was “inactive” each time. Besides, the Potency result in assay [7], in assay [8] and in assay [9] was “inactive” in each case.

Regarding `C[N+](C)(C)CC(=O)O`, the Potency entry in [1], in assay [2], in [3], in assay [4], in assay [5] and in assay [6] was “inactive” in each case. Besides, the Potency entry in assay [7], in assay [8] and in assay [9] was “inactive” each time.

Turning to `O=c1cc(N2CCOCC2)oc2c(-c3cccc4c3sc3ccccc34)cccc12`, the Potency in assay [1] was 14.8 µM (active); in assay [2] it was 24.3 µM (active); in assay [3], 18.7 µM (active); in assay [4], 7.69 µM (active); in [5], 13.2 µM (active); in assay [6], 14.8 µM (active). Moreover, in assay [7], the Potency result is “inactive”.

As for `Cc1ccc(C(=O)Nc2cccc(C(F)(F)F)c2)cc1Nc1nc(-c2cccnc2)nc2c1cnn2C`, the Potency in [1] is 13.2 µM (active); in [2], 24.3 µM (active); in assay [3], 20.9 µM (active); in assay [4], 21.7 µM (active); in assay [5], 14.8 µM (active); in [6], 18.7 µM (active). In addition, in assay [8], the Potency was 18.7 µM (active). Further, in [7], the Potency result was “inactive”.

On to `C[C@H]1[C@H](NC(=O)C(=NOC(C)(C)C(=O)O)c2csc(N)n2)C(=O)N1S(=O)(=O)O`, for which the Potency result in assay [1], in assay [2], in [3], in assay [4], in assay [5] and in assay [6] was “inactive” throughout. The Potency result in assay [7], in assay [8] and in assay [9] was “inactive” in each case.

Regarding `O=C1NC(=O)C(c2ccccc2)(c2ccccc2)N1`, the Potency entry in [1], in assay [2], in assay [3], in assay [4], in assay [5] and in assay [6] was “inactive” throughout. Further, the Potency entry in [7] and in [8] was “inactive” throughout.

For `O=C(NC1CCOCC1)c1ccc(-c2cc(-c3cn[nH]c3-c3ccccn3)ccn2)cc1`, the Potency entry in assay [1], in assay [2], in assay [3], in assay [4], in [5] and in assay [6] was “inactive” each time. The Potency result in assay [7], in [8] and in [9] was “inactive” in each case.

Turning to `C=C1C(=O)OC(CCCCCCCC)C1C(=O)O` (stereo not given), the Potency entry in assay [1], in [2], in assay [3], in [4], in [5] and in [6] was “inactive” throughout. In addition, the Potency entry in assay [7], in assay [8] and in assay [9] was “inactive” each time.

For the compound `COC(=O)[C@@H]1[C@H]2C[C@H]3c4[nH]c5ccccc5c4CCN3C[C@@H]2CC[C@@H]1O`, the Potency entry in assay [1], in assay [2], in assay [3], in assay [4], in assay [5] and in [6] was “inactive” in each case. For the same compound, the Potency entry in assay [7] and in assay [8] was “inactive” each time.

Consider `O=C(O)c1cc(-c2ccccc2)nc2ccccc12`, for which the Potency entry in [1], in assay [2], in assay [3], in assay [4], in assay [5] and in assay [6] was “inactive” each time. The Potency result in assay [7], in assay [8] and in assay [9] was “inactive” in each case.

`NCCS`: the Potency result in assay [1], in assay [2], in assay [3], in assay [4], in assay [5] and in [6] was “inactive” in each case. Besides, the Potency result in [7], in [8] and in assay [9] was “inactive” throughout.

On to `Nc1ncnc2c1ncn2[C@@H]1O[C@H](CO)C[C@@H]1O`, for which the Potency result in [1], in assay [2], in assay [3] and in assay [5] was “inactive” each time. Also, the Potency in assay [4] is 24.3 µM (active).

Take `CN(C)CCC(c1ccccc1)c1ccccn1` (stereo not given): the Potency entry in [1], in assay [2], in assay [3], in [4], in assay [5] and in assay [6] was “inactive” in each case. Further, the Potency entry in assay [7], in [8] and in [9] was “inactive” throughout.

Take `CCN(CC)CCNC(=O)c1ccc(N)cc1`: the Potency entry in [1], in assay [2], in [3], in assay [4], in assay [5] and in assay [6] was “inactive” throughout. Besides, the Potency entry in [7], in assay [8] and in [9] was “inactive” throughout.

On to `O=c1ccn([C@@H]2O[C@H](CO)[C@H](O)[C@H]2O)c(=O)[nH]1`, for which the Potency result in assay [1], in assay [2], in assay [4], in assay [5], in assay [6] and in [7] was “inactive” throughout. The Potency entry in [8] and in [9] was “inactive” in each case.

Consider `COc1cc2ncnc(Nc3ccc(F)c(Cl)c3)c2cc1OCCCN1CCOCC1`, for which the Potency in assay [1] is 6.05 µM (active); in assay [2], 39.5 µM (active); in assay [3] it was 34 µM (active); in [4] it was 8.85 µM (active) and 17.4 µM (active); in assay [5] it was 6.79 µM (active) and 23.7 µM (active); in [6], 27 µM (active). For the same compound, the Potency was 17.1 µM (active) in assay [9]; 38 µM (active) in assay [10]; 33.9 µM (active) in assay [11]; 42.7 µM (active) in [12]; 33.9 µM (active) in [13]; 38 µM (active) in assay [14]. The Potency in assay [15] is 2.4 µM (active); in assay [16], 13.5 µM (active); in [17], 33.9 µM (active); in assay [18], 47.9 µM (active); in assay [19], 26.9 µM (active). Also, in [8], the Potency result was “inactive”.

In the case of `Clc1ccc(-c2nc3sccn3c2C=NOCc2ccc(Cl)c(Cl)c2)cc1`, the Potency entry in assay [1], in assay [2], in [3], in assay [4], in assay [5] and in assay [7] was “inactive” in each case. Moreover, the Potency entry in assay [8] is “inactive”.

Turning to `Nc1ncnc2ccccc12`, the Potency result in assay [1], in assay [2], in assay [3], in assay [4], in assay [5] and in assay [6] was “inactive” in each case. In addition, the Potency result in assay [8] is “inactive”. For the same compound, in assay [9], the Potency was 23.5 µM (active).
